# Compound activity deposited in PubChem BioAssay by National Center for Advancing Translational Sciences (NCATS).
# The list is not random: actives were taken first. Their share in the collection is about 2.9%.
# ALOX12 inh = Primary qHTS assay for inhibitors of human arachidonate 12S-lipoxygenase (ALOX12): Round 2; Potency, µM (doses to about 108 µM), without a hit: top-dose activity change, negative = inhibition, usual class: inhibitors; AID 1671190, 2021; 580,000 compounds, 1.1% hits; purified 12hLO, xylenol orange hydroperoxide absorbance; Polyunsaturated fatty acid lipoxygenase ALOX12 (Homo sapiens), P18054; also: potency is read from the fitted curve at half-maximal effect; % is scaled to controls: 0 for no effect and ±100 for the full control effect
#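 Purified human 12hLO (150 nM final) in 25 mM Hepes, 0.01% Triton X-100, pH 7.0 was preincubated 15 min at room temperature with compound. Then 40 uM arachidonic acid was added, 30 min. Hydroperoxide was read by Fe-XO absorbance ratio 573/405 nm.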
# Pol beta inh = qHTS Assay for Inhibitors of DNA Polymerase Beta; Pol beta primer extension/strand displacement, fluorescence kinetic; P06746; 340,000 compounds, 1.3% hits; Potency, µM (highest dose often 114 µM), for the others: top-dose activity change, negative = inhibition, actives largely listed as inhibitors; also: potency is read from the fitted curve at half-maximal effect; % is scaled to controls: 0 for no effect and ±100 for the full control effect
#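 Reaction started by 50 nM substrate onto compound-treated Pol beta (10 nM, 15 min preincubation, room temperature); plates read at 0 min and 10 min. Normalized concentration-effect data fitted by four-parameter Hill equation.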
# Pol eta inh-1 = qHTS for Inhibitors of Polymerase Eta. DNA polymerase eta (Homo sapiens), Q9Y253. recombinant Pol eta, fluorescent DNA replication assay. Potency, µM (titrated, usually from 114 µM), for inactives: at the top dose activity change, negative = inhibition, usual class: inhibitors. 390,000 compounds, 1.2% hits. AID 588591, 2011; also: potency is read from the fitted curve at half-maximal effect; % is scaled to controls: 0 for no effect and ±100 for the full control effect
# Target sequence (Q9Y253 whole entry, looked up): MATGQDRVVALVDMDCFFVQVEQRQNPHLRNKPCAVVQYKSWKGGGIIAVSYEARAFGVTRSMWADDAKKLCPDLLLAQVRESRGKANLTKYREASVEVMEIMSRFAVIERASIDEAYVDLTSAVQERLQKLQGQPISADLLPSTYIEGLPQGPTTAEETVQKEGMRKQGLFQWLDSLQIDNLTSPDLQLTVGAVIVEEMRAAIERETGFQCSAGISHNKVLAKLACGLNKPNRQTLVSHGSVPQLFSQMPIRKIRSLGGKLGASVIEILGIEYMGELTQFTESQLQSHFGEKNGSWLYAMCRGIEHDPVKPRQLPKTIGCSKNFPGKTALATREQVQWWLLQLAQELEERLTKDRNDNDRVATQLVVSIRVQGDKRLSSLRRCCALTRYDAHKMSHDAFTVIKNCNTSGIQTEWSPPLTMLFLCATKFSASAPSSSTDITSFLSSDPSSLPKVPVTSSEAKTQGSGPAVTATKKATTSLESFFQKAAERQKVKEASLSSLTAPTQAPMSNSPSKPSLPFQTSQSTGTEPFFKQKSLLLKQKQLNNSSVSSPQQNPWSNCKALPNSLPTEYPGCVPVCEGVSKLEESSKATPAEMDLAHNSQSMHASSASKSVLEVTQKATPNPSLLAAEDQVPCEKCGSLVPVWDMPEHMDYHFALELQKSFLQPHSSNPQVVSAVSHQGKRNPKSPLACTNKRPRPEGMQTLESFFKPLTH
#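 Fluorescent replication assay: 50 nM final substrate added after a 15 min room-temperature compound preincubation with 10 nM enzyme. Signal taken at 0 min and again at 10 min.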
# POLI inh = qHTS for Inhibitors of Polymerase Iota | DNA polymerase iota (Homo sapiens), Q9UNA4 | Pol iota fluorescent replication assay, 10 min | Potency, µM (series often up to 115 µM), for the others: top-dose activity, negative = inhibition, hits mostly inhibitors | 390,000 compounds, 1% hits; also: potency is read from the fitted curve at half-maximal effect
#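 Pol iota at 10 nM preincubated 15 min with compounds at room temperature; reaction started with fluorescent substrate, 50 nM final. Fluorescence read kinetically at 0 and 10 min; buffer-only wells as negative control.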
# PI5P4Ka inh = qHTS for Inhibitors of phosphatidylinositol 5-phosphate 4-kinase (PI5P4K); Phosphatidylinositol 5-phosphate 4-kinase type-2 alpha (Homo sapiens), P48426; PI5P4Kalpha enzyme, ADP-Glo luminescence, 60 min; hits give low values; max response, %; 330,000 compounds, 1.2% hits; active = max response of -50% or lower; inconclusive = between -30% and -50%; inactive = -30% or higher; also: value at the top dose of about 77 µM; % is scaled to controls: 0 for no effect and ±100 for the full control effect
#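 Controls without substrate or without enzyme flank wells where PI5P4Kalpha converts substrate using 5 microM ATP (final). Incubation lasts 60 minutes at room temperature; ADP formed is read by ADP-Glo luminescence.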
# POLK inh = qHTS for Inhibitors of Polymerase Kappa; DNA polymerase kappa (Homo sapiens), Q9UBT6; AID 588579, 2011; purified Pol kappa, fluorescent DNA synthesis assay, 10 min; Potency, µM (doses to about 107 µM), inactives show top-dose activity, negative = inhibition, hits mostly inhibitors; 400,000 compounds, 0.53% hits; also: potency is read from the fitted curve at half-maximal effect; % is scaled to controls: 0 for no effect and ±100 for the full control effect
#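 Kinetic fluorescence readout at 0 and 10 min followed reaction start with substrate at 50 nM final. Beforehand, enzyme (10 nM Pol kappa) stood 15 min with compound at room temperature; buffer-only wells were negative controls.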
# GALK confirm = Confirmation Assay for Inhibitors of Human Galactokinase (GALK); shares compounds with Pol eta inh-1; purified GALK, Kinase-Glo ATP depletion luminescence; Potency, µM (titrated, usually from 115 µM), inactives show at the highest dose activity, negative = inhibition, most hits filed as inhibitors; 150 compounds, 70% hits
# GALK redox cs = Confirmatory Assay for Inhibitors of Human Galactokinase (GALK): Phenol-HRP redox assay counterscreen. Phenol red-HRP H2O2 redox cycling, absorbance 600 nm. shares compounds with Pol eta inh-1. Potency, µM (doses to about 115 µM), inactives show at the top dose activity change, negative = H2O2 signal, hits mostly inhibitors. 150 compounds, 40% hits
# HEK293 tox = Secondary Assay for Inhibitors of Human Galactokinase (GALK): HEK-293 Cell Viability Assay; shares compounds with Pol eta inh-1; HEK-293 viability, ATP luminescence (CellTiter-Glo), 24/48 h; Potency, µM (top dose mostly 46.1 µM), for inactives: top-dose activity change, negative = cytotoxicity, most hits filed as inhibitors; 170 compounds, 10% hits; AID 2547, 2010; also: potency is read from the fitted curve at half-maximal effect; % is scaled to controls: 0 for no effect and ±100 for the full control effect
# Pol eta inh-2 = qHTS for Inhibitors of Polymerase Eta: Confirmatory Assay for Cherry-picked Compounds; shares compounds with Pol eta inh-1; Pol eta primer extension, TAMRA/BHQ fluorescence, 10 min; Potency, µM, actives largely listed as inhibitors; 2,600 compounds, 64% hits; also: potency is read from the fitted curve at half-maximal effect
# ADP-Glo interf = qHTS for Inhibitors of PI5P4K: ADP-Glo counter assay. shares compounds with PI5P4Ka inh. 1,100 tested, under 10 active. AID 743285, 2014. Potency, µM (titrated, usually from 76.9 µM), for inactives: at the highest dose activity change, negative = inhibition, actives largely listed as inhibitors. ADP-Glo detection counter-screen, luciferase luminescence, no enzyme
# An asterisk follows results filed as active; ? = inconclusive; . = not tested or not shown; [ ] = another dose, or the depositor's remark. Unless noted, calls follow the shape of the dose curve; as a rule, active = well fitted curve in the direction sought with a large enough effect; inconclusive = small, poorly fitted or top-dose-only effect, or another doubt; inactive = no such curve, though single readings can be large; an effect the other way counts as inactive or inconclusive.
SMILES,ALOX12 inh,Pol beta inh,Pol eta inh-1,POLI inh,PI5P4Ka inh,POLK inh,Pol eta inh-2,others
COc1cncc(-c2cc3c(cc2OC)C2(CCN(C(C)=O)CC2)C(=O)N3)c1,-14%[176 µM],.,.,.,.,.,.,
O=C(NCc1ccc(F)cc1)[C@H]1CN2CC[C@H]1C[C@@H]2Cn1cc(C2(O)CCCC2)nn1,45%[176 µM],.,.,.,.,.,.,
O=c1[nH]c(O)c(/C=C2/C=CC(c3cc(Cl)ccc3Cl)=N2)c(=O)[nH]1,-8%,17%,18µM*,32%,0,-6%,?,
Cc1ccccc1N1C(=O)NC(=O)/C(=C\c2cnn(-c3ccccc3)c2)C1=O,?,16µM*,22µM*,-6%,-72*,-5%,?,
C=CCOC(=O)C1C(C(=O)O)C2(Cl)C(Cl)=C(Cl)C1(Cl)C2(Cl)Cl (stereo not drawn),12%,.,-21%,?,-3,-12%,.,
CC(C)NCC(O)c1ccc(C2CCCC2)cc1 (stereo not drawn),-18%,80%,-7%,6%,-9,-16%,.,ADP-Glo interf=-8%
Cc1cc(/C=C2\C(=O)NC(=O)N(Cc3ccco3)C2=O)c(C)n1-c1ccc(O)cc1,35µM*,11µM*,20µM*,?,-83*,40µM*,?,
CCCNC(=O)N1[C@H]2CC[C@@H]1C(C(=O)OC)=C(c1ccc(OC)c(OC)c1)C2,12%,.,-11%,-3%,-85*,11%,.,ADP-Glo interf=-5%
Cc1cccc(N2C(=O)NC(=O)/C(=C\c3cccn3-c3ccc(Cl)cc3)C2=O)c1,0%,22µM*,11µM*,22µM*,-52*,79µM*,60*,
Cc1nc(-c2cccs2)cc([C@H]2CN3CC[C@H]2C[C@@H]3CNC(=O)C2CCC2)n1,34%[176 µM],.,.,.,.,.,.,
COCOC1CCC2C3CCC4=CC(=O)CCC4=C3C=CC12C (stereo not drawn),25µM*,.,?,28µM*,-12,?,?,
Cc1ccc(-n2c(C)cc(/C=C3/C(=O)NC(=O)N(Cc4ccco4)C3=O)c2C)cc1,?,?,50µM*,20µM*,-13,?,?,
Cc1nc(-c2ccco2)cc([C@H]2CN3CC[C@H]2C[C@@H]3CNC2CCOCC2)n1,23%[176 µM],.,.,.,.,.,.,
CCCN1CCc2cccc3c2[C@H]1Cc1ccc(O)c(O)c1-3,.,.,0%,?,?,?,.,
NC(Cc1ccc(N(CCCl)CCCl)cc1)C(=O)O (stereo not drawn),.,-10%[57.1 µM],-2%[57.1 µM],-13%[58.9 µM],.,0%[60.1 µM],.,
CCC(c1cccs1)N1C(=O)[C@H]2CNC[C@H]2C1=O (stereo partly drawn),14%,.,.,.,.,.,.,
COc1ccccc1CNC(=O)[C@H]1CN2CCC1C[C@@H]2Cn1cc(-c2cccc(N)c2)nn1 (stereo partly drawn),101%,.,.,.,.,.,.,
N#Cc1cn(C2OC(CO)C(O)C2O)c2ncnc(N)c12 (stereo not drawn),-26%,.,-16%,8%,2,-1%,.,
Cc1cnc(CCN)n1CC1CC1,97%,.,.,.,.,.,.,
CCCCCn1c(=O)c(C(=O)Nc2ccccc2S(N)(=O)=O)c(O)c2ccccc21,35%,-18%,-9%,29%,-53*,-16%,.,ADP-Glo interf=0%
O=c1oc2ccccc2c(O)c1C(c1ccc([N+](=O)[O-])cc1)c1c(O)c2ccccc2oc1=O,7.9µM*,50µM*,20µM*,?,?,?,.,GALK confirm=27µM*;GALK redox cs=5%;HEK293 tox=-2%
